Structures are written as SMILES. Where a name gives a salt, the structure may show the parent alone. ± gives the standard deviation of the averaged measurements. Whole data set: some 1,900 compounds, median “normalised cell viability (NPI; 0 = phenylarsine oxide control, 1 = DMSO control)” near 1, cut for the lowest 2% near 0.039. For the sample, the lowest values were picked, then their nearest neighbours and some compounds at random.

In this test the test system is NCI-H1944. Put plainly: normalised cell viability (NPI; 0 = phenylarsine oxide control, 1 = DMSO control) (fraction of DMSO control); NCI-H1944 is a non-small cell lung cancer line; higher = more viable cells (less compound toxicity). The conditions noted are these: 6 days.
[1] abbreviates: glucocorticoid arm: hydrocortisone 2.75 uM co-treatment, compound 1 µM.
[2] abbreviates: glucocorticoid arm: hydrocortisone 2.75 uM co-treatment, compound 5 µM.
Setting [3] is: glucocorticoid arm: hydrocortisone 2.75 uM pre-treated 2 days and continued, compound 1 µM.
[4] abbreviates: glucocorticoid arm: hydrocortisone 2.75 uM pre-treated 2 days and continued, compound 5 µM.
The mark [5] stands for this setting: glucocorticoid arm: vehicle, compound 1 µM.
Where [6] appears, read: glucocorticoid arm: vehicle, compound 5 µM.
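Also: CTB read-out in 384-well plates, triplicate wells, NPI normalised per plate against 1 µM phenylarsine oxide (0) and 0.1% DMSO (1) controls.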

In the case of `CC(=O)NC(C(=O)O)C(C)(C)SN=O` (stereo not given) [S-Nitroso-N-acetylpenicillamine], the normalised cell viability under setting [1] was 0.998 ± 0.014; the normalised cell viability under setting [2] was 1 ± 0.026; the normalised cell viability under setting [3] came to 1.01 ± 0.011; the normalised cell viability under setting [4] worked out at 0.987 ± 0.023; the normalised cell viability under setting [5] is 0.9937 ± 0.0011; the normalised cell viability under setting [6] was determined as 0.9943 ± 0.0055.
For `O=C1c2c(O)cc(O)cc2O[C@H](c2ccc(O)c(O)c2)[C@H]1O` (racemic) [(±)-Taxifolin], the normalised cell viability under setting [1] was found to be 1.01 ± 0.013; the normalised cell viability under setting [2] came to 0.995 ± 0.0078; the normalised cell viability under setting [3] worked out at 1.02 ± 0.035; the normalised cell viability under setting [4] stood at 1.01 ± 0.012; the normalised cell viability under setting [5] was 1.017 ± 0.0058; the normalised cell viability under setting [6] came to 1.017 ± 0.0058.
On to `CO[C@@]12[C@H](COC(N)=O)C3=C(C(=O)C(C)=C(N)C3=O)N1C[C@@H]1N[C@@H]12` [Mitomycin; Mitomycin C], for which the normalised cell viability by setting is: under setting [1], 1 ± 0.013; under setting [2], 0.00117 ± 0.0012; under setting [3], 1.017 ± 0.0058; under setting [4], 0.0028 ± 0.00069; under setting [5], 0.9803 ± 0.0055; under setting [6], 0.000408 ± 0.00038.
Take `O=C1c2c(O)ccc(O)c2C(=O)c2c(NCCNCCO)ccc(NCCNCCO)c21` [Mitoxantrone; Mitoxantrone dihydrochloride]: the normalised cell viability is, setting by setting: under setting [1], 0.181 ± 0.0045; under setting [2], 0.00493 ± 0.00072; under setting [3], 0.65 ± 0.012; under setting [4], 0.0166 ± 0.0015; under setting [5], 0.0328 ± 0.004; under setting [6], 0.00403 ± 0.00087.
Take `O=C1c2c(O)ccc(O)c2C(=O)c2c(NCCNCCO)ccc(NCCNCCO)c21` [Mitoxantrone dihydrochloride]: the normalised cell viability under setting [1] was found to be 0.00888 ± 0.0019; the normalised cell viability under setting [2] was 0.00352 ± 0.00052; the normalised cell viability under setting [3] was found to be 0.145 ± 0.013; the normalised cell viability under setting [4] was determined as 0.155 ± 0.0095; the normalised cell viability under setting [5] stood at 0.00324 ± 0.00091; the normalised cell viability under setting [6] stood at 0.00617 ± 0.003.
As to `O=C1c2ccccc2C(=O)c2c(NCCc3ccc(O)cc3)ccc(NCCc3ccc(O)cc3)c21`, the normalised cell viability under setting [1] is 1.01 ± 0.012; the normalised cell viability under setting [2] stood at 1.02 ± 0.038; the normalised cell viability under setting [3] was 1.01 ± 0.012; the normalised cell viability under setting [4] is 1.012 ± 0.0075; the normalised cell viability under setting [5] turned out to be 1.01 ± 0.0063; the normalised cell viability under setting [6] worked out at 1.022 ± 0.0098.
For `O=C(NCc1cccc(O)c1)Nc1nc(-c2ccncc2)cs1`, the normalised cell viability under setting [1] came out at 0.994 ± 0.01; the normalised cell viability under setting [2] is 0.978 ± 0.021; the normalised cell viability under setting [3] was 1.01 ± 0.014; the normalised cell viability under setting [4] is 0.971 ± 0.035; the normalised cell viability under setting [5] is 0.984 ± 0.0069; the normalised cell viability under setting [6] worked out at 0.816 ± 0.054.
As for `C=C/C(C)=C/[C@@]1(C)SC(=O)C(C)=C1O` [Thiolactomycin], the normalised cell viability runs as follows: under setting [1], 0.992 ± 0.0056; under setting [2], 0.961 ± 0.021; under setting [3], 1 ± 0.026; under setting [4], 0.848 ± 0.23; under setting [5], 0.9883 ± 0.0015; under setting [6], 0.998 ± 0.012.
Regarding `C=CCN1CCc2c(cc(O)c(O)c2Cl)C(c2ccccc2)C1` (racemic) [(±)-Chloro-APB hydrobromide], the normalised cell viability worked out at 0.9917 ± 0.0072 under setting [1]; 1.02 ± 0.01 under setting [2]; 0.989 ± 0.0061 under setting [3]; 1 ± 0.011 under setting [4]; 0.9943 ± 0.0021 under setting [5]; 0.99467 ± 0.00058 under setting [6].
On to `N#C/C(=C\c1ccc(-c2cc(Cl)ccc2Cl)o1)C(=O)Nc1cccc2ncccc12`, for which the normalised cell viability is, setting by setting: under setting [1], 0.971 ± 0.01; under setting [2], 0.978 ± 0.035; under setting [3], 0.984 ± 0.018; under setting [4], 0.991 ± 0.014; under setting [5], 0.9887 ± 0.0078; under setting [6], 0.989 ± 0.012.
On to `O=C(/C=C/C#Cc1cccc(NS(=O)(=O)c2ccccc2)c1)NO` [Oxamflatin], for which the normalised cell viability by setting is: under setting [1], 0.974 ± 0.015; under setting [2], 0.599 ± 0.44; under setting [3], 0.992 ± 0.019; under setting [4], 0.901 ± 0.11; under setting [5], 0.843 ± 0.17; under setting [6], 0.509 ± 0.54.
Turning to `O=C(/C=C/c1cccc(S(=O)(=O)Nc2ccccc2)c1)NO` [Belinostat (PXD101)], the normalised cell viability was found to be 0.9767 ± 0.0051 under setting [1]; 0.0174 ± 0.0036 under setting [2]; 1.02 under setting [3]; 0.114 ± 0.0036 under setting [4]; 0.575 ± 0.067 under setting [5]; 0.00153 ± 0.00067 under setting [6].
With `COc1cccc(NC(=O)/C=C/c2ccc(Cl)cc2)c1`, the normalised cell viability is, setting by setting: under setting [1], 0.953 ± 0.015; under setting [2], 0.884 ± 0.026; under setting [3], 0.992 ± 0.029; under setting [4], 0.941 ± 0.023; under setting [5], 0.9757 ± 0.0093; under setting [6], 0.9683 ± 0.0067.
As for `N[C@H](C(=O)O)[C@H]1C[C@@H]1C(=O)O` [(2S,1'S,2'S)-2-(carboxycyclopropyl)glycine], the normalised cell viability is, setting by setting: under setting [1], 0.99 ± 0.0046; under setting [2], 0.979 ± 0.019; under setting [3], 0.994 ± 0.0095; under setting [4], 0.978 ± 0.015; under setting [5], 0.9847 ± 0.0055; under setting [6], 0.9883 ± 0.0097.
On to `COC(=O)[C@]12CCC(C)(C)C[C@H]1[C@H]1C(=O)C=C3[C@@]4(C)C=C(C#N)C(=O)C(C)(C)[C@@H]4CC[C@@]3(C)[C@]1(C)CC2` [Bardoxolone Methyl], for which the normalised cell viability amounted to 0.00114 ± 0.00058 under setting [1]; 1.08 ± 0.01 under setting [2]; 0.00366 ± 0.0014 under setting [3]; 1.1 ± 0.015 under setting [4]; 0.00138 ± 0.00077 under setting [5]; 0.858 ± 0.022 under setting [6].
`N.N.N.N.N.N.N.N.N.N.N.N.N.N.O.O.[Cl-].[Cl-].[Cl-].[Cl-].[Cl-].[Cl-].[Ru+4].[Ru+5].[Ru+5]` [Ruthenium red]: the normalised cell viability by setting is: under setting [1], 0.991 ± 0.01; under setting [2], 0.974 ± 0.021; under setting [3], 1.01 ± 0.027; under setting [4], 0.987 ± 0.023; under setting [5], 0.995 ± 0.0052; under setting [6], 0.973 ± 0.0087.
Turning to `CC(C)(C)NCC(O)COc1cccc2[nH]c(=O)[nH]c12` (racemic), the normalised cell viability reads like this: under setting [1], 0.9973 ± 0.0023; under setting [2], 0.974 ± 0.014; under setting [3], 0.992 ± 0.015; under setting [4], 0.988 ± 0.0076; under setting [5], 0.9853 ± 0.0067; under setting [6], 0.985 ± 0.0053.
On to `CC1c2cccc(O)c2C(O)=C2C(=O)C3(O)C(O)=C(C(N)=O)C(=O)C(N(C)C)C3C(O)C21` (stereo not given) [Doxycycline hydrochloride], for which the normalised cell viability is, setting by setting: under setting [1], 1; under setting [2], 0.9303 ± 0.0093; under setting [3], 0.99 ± 0.014; under setting [4], 0.945 ± 0.018; under setting [5], 0.9897 ± 0.0067; under setting [6], 0.9743 ± 0.006.
With `COC(=O)C(C)(N)Cc1ccc(O)cc1` (racemic) [alpha-Methyl-DL-tyrosine methyl ester hydrochloride], the normalised cell viability by setting is: under setting [1], 1.004 ± 0.01; under setting [2], 1.01 ± 0.034; under setting [3], 1.01 ± 0.023; under setting [4], 0.999 ± 0.011; under setting [5], 0.9943 ± 0.0057; under setting [6], 1.004 ± 0.0098.
Consider `Cn1c(=O)c(F)c(Nc2ccc(I)cc2F)c2c(=O)n(C[C@@H](O)CO)cnc21`, for which the normalised cell viability runs as follows: under setting [1], 0.641 ± 0.035; under setting [2], 0.629 ± 0.043; under setting [3], 0.772 ± 0.028; under setting [4], 0.757 ± 0.042; under setting [5], 0.329 ± 0.013; under setting [6], 0.226 ± 0.025.
Turning to `Cc1cc(C(=O)NOCCO)c(Nc2ccc(I)cc2F)n(C)c1=O`, the normalised cell viability amounted to 0.614 ± 0.018 under setting [1]; 0.565 ± 0.035 under setting [2]; 0.66 ± 0.011 under setting [3]; 0.672 ± 0.037 under setting [4]; 0.286 ± 0.014 under setting [5]; 0.279 ± 0.013 under setting [6].
Consider `CCCNC[C@H](O)COc1ccccc1C(=O)CCc1ccccc1` [(S)-(-)-propafenone hydrochloride], for which the normalised cell viability came out at 0.99967 ± 0.00058 under setting [1]; 0.9747 ± 0.0047 under setting [2]; 1.02 ± 0.026 under setting [3]; 1.02 ± 0.015 under setting [4]; 0.9967 ± 0.0058 under setting [5]; 0.995 ± 0.005 under setting [6].
On to `Cc1nc(C#Cc2ccnc(Cl)c2)c(C)n1-c1ccc(OC(F)(F)F)cc1`, for which the normalised cell viability runs as follows: under setting [1], 0.993 ± 0.021; under setting [2], 0.992 ± 0.01; under setting [3], 0.983 ± 0.015; under setting [4], 0.9747 ± 0.004; under setting [5], 1 ± 0.017; under setting [6], 1 ± 0.014.
Regarding `O=S(=O)(NCCNCC=Cc1ccc(Br)cc1)c1cccc2cnccc12`, the normalised cell viability was 0.985 ± 0.012 under setting [1]; 0.985 ± 0.025 under setting [2]; 1.03 ± 0.01 under setting [3]; 1.007 ± 0.0058 under setting [4]; 1.002 ± 0.0072 under setting [5]; 0.968 ± 0.016 under setting [6].
On to `Cc1ccccc1N1CCN(S(=O)(=O)C[C@]23CC[C@H](C[C@@H]2NC(=O)[C@@H](N)CCS(C)(=O)=O)C3(C)C)CC1` [L-368,899 hydrochloride], for which the normalised cell viability under setting [1] turned out to be 0.99 ± 0.017; the normalised cell viability under setting [2] is 0.986 ± 0.024; the normalised cell viability under setting [3] turned out to be 0.998 ± 0.013; the normalised cell viability under setting [4] amounted to 1.01 ± 0.023; the normalised cell viability under setting [5] was determined as 0.9847 ± 0.0035; the normalised cell viability under setting [6] was found to be 0.9993 ± 0.0095.

(Values after the supplement of paper PMC8285479.)
